Out of some 59,000 compounds screened, about 6,200 (11%) were called active. Another 9% or so got no clear call; they are omitted. No stated cut-off is given here; in the data, active means max dye-equivalent concentration above about 10 nM; inconclusive means mostly about 1.1 nM to 9.6 nM; inactive means weaker than that. This excerpt belongs to a sample that is enriched for actives.

The nature of this test: qHTS Assay for Spectroscopic Profiling in 4-MU Spectral Region. The note with it: compound autofluorescence, 340/450 nm, 4-MU equivalents; hits give high values. In outline:
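Intrinsic fluorescence at 340/450 nm (ex/em) was read after 15 min at room temperature in pH 8.0, 100 mM Tris. Each compound concentration expressed as 4-MU-equivalent concentration from a six-point 4-MU standard series on each plate.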
On the technique in general: In qHTS, concentration-response curves come from the screen itself.
In the case of `Cc1ccc(-n2nc(-c3ccco3)cc2C(=O)NCc2cccnc2)cc1`, the max dye-equivalent concentration entry was “inactive”.

Consider `CCOc1ccc(NC(=O)Nc2ccc(N(C)C(C)=O)cc2)cc1`, for which the max dye-equivalent concentration result was “inactive”.

Consider `CC1(N2CCOCC2)CC2(O)C(=[N+]1[O-])CCc1nonc12` (centres undefined), for which the max dye-equivalent concentration result is “inactive”.

With `CC1(C)Cc2c(C#N)c(SCc3nc4ccccc4[nH]3)nc(N3CCOCC3)c2CO1`, the max dye-equivalent concentration was 28 nM (active).

`O=C(NCc1cccs1)C1CCN(S(=O)(=O)c2ccc3c(c2)OCCO3)CC1`: the max dye-equivalent concentration entry was “inactive”.

For the molecule `CCOc1cc(C2C(C(=O)OC)=CN(C3CCCC3)C=C2C(=O)OC)cc(Br)c1O`, the max dye-equivalent concentration was 200 nM (active).

As for `O=C(NCCc1ccco1)c1nn(Cc2ccccc2)c(=O)c2ccccc12`, the max dye-equivalent concentration result is “inactive”.

Turning to `CCCC(=O)NC(C)C(c1cccs1)N1CCN(c2ccccc2)CC1` (centres undefined), the max dye-equivalent concentration result was “inactive”.

Take `CC(=O)Oc1ccc2c(C)c(CC(C)O)c(=O)oc2c1` (centres undefined): the max dye-equivalent concentration is 15000 nM (active).

Regarding `CC(NCCO)C(=O)C12CC3CC(CC(C3)C1)C2` (centres undefined), the max dye-equivalent concentration was 36 nM (active).

As to `COc1ccc(C(CNC(=O)c2cccnc2SC)N2CCOCC2)cc1` (centres undefined), the max dye-equivalent concentration entry was “inactive”.

Regarding `Cc1c(C)c2cc3c4c(oc3c(C)c2oc1=O)CCCC4`, the max dye-equivalent concentration is 30 nM (active).

For `C#CCN1C(=O)C(O)(CC(=O)c2cc(OC)ccc2OC)c2ccccc21` (centres undefined), the max dye-equivalent concentration was 13 nM (active).

As for `Cc1cc2c(cc1C)NC1=C(N2)O[C@H](c2c[nH]c3ccc(COc4ccccc4)cc23)C1=O`, the max dye-equivalent concentration entry was “inactive”.

Consider `CCOC(=O)Cn1c(SC)nc2sc3c(c2c1=O)CC(C)(C)OC3`, for which the max dye-equivalent concentration entry is “inactive”.

Consider `CN1[C@H]2CC(OC(=O)[C@@H](CO)c3ccccc3)C[C@H]1[C@H]1O[C@H]12` (some centres undefined), for which the max dye-equivalent concentration result is “inactive”.

As for `COc1ccc(N(C(=O)c2cccnc2)S(=O)(=O)c2ccc3c(c2)n(C)c(=O)n3C)cc1`, the max dye-equivalent concentration result was “inactive”.

In the case of `CN(C)CCCNc1c2c(c(C#N)c3nc4ccccc4n13)CCC2`, the max dye-equivalent concentration was 98 nM (active).

For `O=C(NCc1ccc2c(c1)OCO2)c1ccc2c(c1)C(=O)N(CC1CCCO1)C2=O` (centres undefined), the max dye-equivalent concentration entry was “inactive”.

For the molecule `COCCCn1c2nc3ccccc3nc2c2c(=O)n(Cc3ccc(Cl)cc3)c(C)nc21`, the max dye-equivalent concentration is 320 nM (active).

Take `Cc1ccc(C(=O)NCC(=O)O)cc1S(=O)(=O)N1CCCCC1`: the max dye-equivalent concentration entry is “inactive”.

With `COc1ccccc1CCn1c(=O)c(-c2cn(C)c3ccccc23)nc2cncnc21`, the max dye-equivalent concentration entry was “inactive”.

As to `COc1ccccc1CNc1cc(-c2ccccc2CN(C)C)ncn1`, the max dye-equivalent concentration result was “inactive”.

In the case of `FC(F)Oc1ccccc1C1CC(c2ccc(Br)s2)Nc2ncnn21` (centres undefined), the max dye-equivalent concentration entry was “inactive”.

Consider `O=C(O)C1C2C=CC(C2)C1C(=O)N1CCN(CCO)CC1` (centres undefined), for which the max dye-equivalent concentration result is “inactive”.

In the case of `Cc1ccc(F)cc1NC(=O)c1cccc(N(C)C)c1`, the max dye-equivalent concentration result is “inactive”.

In the case of `CCOc1ccccc1Oc1cn[nH]c1-c1ccc(OC)cc1O`, the max dye-equivalent concentration result is “inactive”.

As for `Cc1ccc(OCc2nc(C#N)c(N3CCCC3)o2)cc1`, the max dye-equivalent concentration result is “inactive”.

As to `C=CCn1c(C(C)NC(=O)CC)nc2ccccc21` (centres undefined), the max dye-equivalent concentration result was “inactive”.

Consider `NCC(=O)[C@@H](O)[C@H](O)[C@H](O)CO`, for which the max dye-equivalent concentration entry was “inactive”.

For the molecule `COc1ccc(C(=O)NC(=O)CSc2nnc(-c3ccco3)n2-c2ccccc2)cc1`, the max dye-equivalent concentration result was “inactive”.

Take `O=C(O)CCC(=O)N(Cc1cccs1)Cc1cccs1`: the max dye-equivalent concentration result was “inactive”.

As for `Nc1ccc(-c2nnc(-c3ccc(-c4ccccc4)cc3)o2)cc1`, the max dye-equivalent concentration is 170 nM (active).

Consider `CC(C)(C)n1nnc(CCc2nnn(C(C)(C)C)n2)n1`, for which the max dye-equivalent concentration entry is “inactive”.

Consider `COC(=O)c1[nH]c2ccccc2c1NS(=O)(=O)c1ccc(OC)cc1OC`, for which the max dye-equivalent concentration result is “inactive”.

As to `FC(F)(F)c1nnc2sc(-c3ccco3)nn12`, the max dye-equivalent concentration result was “inactive”.

As for `CCC(=O)NC(=Nc1nc2ccccc2s1)NC(=O)CC`, the max dye-equivalent concentration is 150 nM (active).

Consider `CCOC(=O)c1sc2nc(CSCC(=O)OCc3ccc(C(=O)OC)o3)[nH]c(=O)c2c1C`, for which the max dye-equivalent concentration entry is “inactive”.

For `O=C(c1ccco1)N1CCC2(CC1)CN(c1ncccn1)C2`, the max dye-equivalent concentration entry is “inactive”.

Take `COc1ccc2c(c1)CCc1c(C(=O)N3CCCC3)noc1-2`: the max dye-equivalent concentration result is “inactive”.

As to `CC(=O)Nc1ccc(S(=O)(=O)N2CCN(CCCOc3cc(C)ccc3C)CC2)cc1`, the max dye-equivalent concentration result is “inactive”.

For the molecule `COc1cc(-c2nnc(Cn3cc(C(F)(F)F)ccc3=O)o2)cc(OC)c1OC`, the max dye-equivalent concentration result was “inactive”.

Turning to `O=C(c1ccco1)N1CCC[C@@]2(CCN(Cc3nccs3)C2)C1`, the max dye-equivalent concentration result is “inactive”.

`O=C(Nc1ccc(S(=O)(=O)N2CCCC2)cc1Cl)C1=COCCO1`: the max dye-equivalent concentration entry is “inactive”.

With `Cc1csc(NC(=O)NC2(C(F)(F)F)Oc3ccccc3O2)n1`, the max dye-equivalent concentration was 110 nM (active).

`Nc1nnnn1/N=C/c1cccs1`: the max dye-equivalent concentration entry was “inactive”.

As to `CCC1=C(C(=O)OC)C(c2cc(OC)ccc2OC)C(C#N)=C(N)O1` (centres undefined), the max dye-equivalent concentration entry is “inactive”.

Regarding `COC(=O)c1[nH]c2ccccc2c1NC(=O)CN1CCCc2ccccc21`, the max dye-equivalent concentration result was “inactive”.

On to `COc1ccccc1NC(=O)C1=C(C)Nc2ncnn2C1c1ccc(C)o1` (centres undefined), for which the max dye-equivalent concentration result was “inactive”.

For `CNC(=O)CSc1nnnn1-c1ccc(C)cc1C`, the max dye-equivalent concentration entry was “inactive”.

Consider `O=C(Nc1ccc2c(c1)OCCO2)c1ccncc1`, for which the max dye-equivalent concentration entry is “inactive”.

In the case of `CS(=O)(=O)N1CCC[C@@]2(CCN(c3ccncc3)C2)C1`, the max dye-equivalent concentration result is “inactive”.

As for `CC1CCCC(NC(=O)CSc2nccn2C)C1C` (centres undefined), the max dye-equivalent concentration result was “inactive”.

Regarding `COCc1[nH]nc2c1C(C1C=CCCC1)C(C#N)=C(N)O2` (centres undefined), the max dye-equivalent concentration entry is “inactive”.

As for `COc1ccc(OCC(=O)N2CCN(C(=O)COc3ccccc3)CC2)cc1`, the max dye-equivalent concentration result was “inactive”.

Consider `CCCCCN(C(=O)NC(=O)Nc1ccccc1OC)S(C)(=O)=O`, for which the max dye-equivalent concentration entry is “inactive”.

For `O=C1c2ccccc2C(O)N1Cc1ccccc1` (centres undefined), the max dye-equivalent concentration is 25 nM (active).

As to `O=C(Cn1c(=O)n(Cc2ccco2)c(=O)c2ccccc21)NCC1CCCO1` (centres undefined), the max dye-equivalent concentration entry was “inactive”.

For `O=C(CNS(=O)(=O)c1ccc(Br)s1)NCc1ccc2c(c1)OCO2`, the max dye-equivalent concentration entry is “inactive”.

Regarding `Cc1nn(-c2ccccc2)c2[nH]c(C(F)(F)F)cc(=O)c12`, the max dye-equivalent concentration result is “inactive”.

As to `COc1ccc(C(=O)N/N=C2/C(=O)c3c(C)cc(C)cc3CC2(C)C)cc1`, the max dye-equivalent concentration result is “inactive”.

Consider `N#Cc1ccc(CSc2nnc(-c3ccccn3)n2-c2ccc(Cl)cc2)cc1`, for which the max dye-equivalent concentration result is “inactive”.

As for `CCOC(=O)NCc1ccc2c(c1)OCO2`, the max dye-equivalent concentration result is “inactive”.

Turning to `Cc1ccccc1-n1c(SCC(=O)NCc2cccs2)nnc1-c1ccncc1`, the max dye-equivalent concentration entry was “inactive”.

`COc1ccc(-n2c(=O)c(-c3cn(C)c4ccccc34)nc3cnc(OC)nc32)cc1`: the max dye-equivalent concentration entry is “inactive”.

For the molecule `CC(C)N(C(=O)COC(=O)c1ccccc1C(=O)N1CCN(c2ccc(F)cc2)CC1)C(C)C`, the max dye-equivalent concentration entry is “inactive”.

On to `Cc1ccc(NC(=O)C2CCCN(S(=O)(=O)c3c(C)noc3C)C2)c(C)c1` (centres undefined), for which the max dye-equivalent concentration result was “inactive”.

Regarding `COc1ccccc1NC(=O)C1=C(C)Nc2nnnn2C1c1cccc(Br)c1` (centres undefined), the max dye-equivalent concentration entry is “inactive”.

For `COc1ccc2oc(=O)c(C(=O)N3CCCc4ccccc43)cc2c1`, the max dye-equivalent concentration result is “inactive”.

With `CCOC(=O)c1sc(=S)n2c1[nH]c(=O)c1ccc(C(=O)OC)cc12`, the max dye-equivalent concentration result is “inactive”.

`COCCNC(=O)c1snc2ccc(Cl)cc12`: the max dye-equivalent concentration is 49 nM (active).

For `CN(C(=O)c1ccno1)c1nnc(-c2cccnc2)s1`, the max dye-equivalent concentration entry is “inactive”.

For `N#CC(C(=O)c1ccc(S(=O)(=O)N2CCCCCC2)cc1)c1nc2ccccc2[nH]1` (centres undefined), the max dye-equivalent concentration is 24 nM (active).

As to `CCc1nc(Nc2ccc3nccnc3c2)c2oc3ccccc3c2n1`, the max dye-equivalent concentration was 55 nM (active).

As for `Cc1nn(-c2ccccc2)c(C)c1C(=O)OCC(=O)NC(=O)NC1CCCCC1`, the max dye-equivalent concentration result is “inactive”.

With `CC(=O)c1c(N2CCOCC2)nc(=S)n(-c2cc(C)ccc2C)c1C`, the max dye-equivalent concentration result is “inactive”.

As for `CCOC(=O)c1ccc(NC(=O)CS(=O)(=O)c2cn(CC)c3ccccc23)cc1`, the max dye-equivalent concentration entry is “inactive”.

As to `CC(C)(C)NC(=O)NC(=O)COC(=O)Cn1c(C(F)(F)F)nc2ccccc21`, the max dye-equivalent concentration result was “inactive”.

For `Cc1ccc(C(C(=O)NCc2ccco2)N(CC2CCCO2)C(=O)Cn2nnc3ccccc32)cc1` (centres undefined), the max dye-equivalent concentration result is “inactive”.
